PubChem BioAssay (Tox21)
Records with an inconclusive call do not appear. Calls of active or inactive are those of the source. Unless noted, calls follow the shape of the dose curve; as a rule, active = well fitted curve in the direction sought with a large enough effect in the repeat runs; inconclusive = weak or mixed curves; inactive = no such curve, though single readings can be large; an effect the other way counts as inactive or inconclusive.

How the values were obtained:
[1] = qHTS assay to identify small molecule antagonists of the estrogen related receptor (ERR) signaling pathway from Tox21 library - cell viability counter screen (AID 1224834); also: nearly all actives have a fitted effect of over 30% in size; also: potency is read from the fitted curve at half-maximal effect
How it was run: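 ERR reporter cells were plated 6 h before compound addition, then exposed to test compounds in DMSO for 17.5 h at 37 C. Viability was read as CellTiter-Fluor fluorescence after a 30-minute incubation at 37 C.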

[2] = target: Luciferin 4-monooxygenase (Photinus pyralis) (UniProt P08659); assay: qHTS assay to identify small molecule inhibitors of firefly luciferase (AID 1224835); also: nearly all actives have a fitted effect of over 25% in size; also: potency is read from the fitted curve at half-maximal effect
How it was run: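 Quantitative HTS format; KM concentrations of both substrates. Purified P. pyralis FLuc activity quantified from luminescence images.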

[3] = qHTS assay to identify small molecule agonists of the constitutive androstane receptor (CAR) signaling pathway - cell viability counter screen (AID 1224836); also: series mostly up to about 92 µM; nearly all actives have a fitted effect of over 45% in size
How it was run: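 Compound titrations (15 concentrations) went onto HepG2-CYP2B6-hCAR cells 4 h after seeding, alongside PK11195 at a final 0.75 uM; a 23 h, 37 C/5% CO2 incubation preceded CellTiter-Fluor viability measurement.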

[4] = qHTS assay to identify small molecule antagonists of the constitutive androstane receptor (CAR) signaling pathway - cell viability counter screen (AID 1224837); also: series mostly up to about 92 µM; nearly all actives have a fitted effect of over 45% in size
How it was run: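 HepG2 cells stably expressing hCAR and a CYP2B6-2.2kb reporter were plated and pre-incubated 4 hr at 37 C/5% CO2, then given compounds at 15 concentrations plus 50 nM CITCO (final). After 23 hr, viability was read by CellTiter-Fluor fluorescence.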

[5] = qHTS assay to identify small molecule antagonists of the estrogen related receptor signaling pathway with the pleiotropic PPARgamma coactivator (PGC) from Tox21 10K library - cell viability counter screen (AID 1224840; active = well fitted cell-killing curve with a large enough effect in the repeat runs, not every such curve was filed as active; also: nearly all actives have a fitted effect of over 40% in size)
How it was run: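 PGC/ERR cells were seeded at 2,000 cells/well and left 6 hours at 37 C/5% CO2 before pin-tool addition of compounds in DMSO. After 17.5 hours at 37 C, CellTiter-Fluor was added and fluorescence read 30 minutes later.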

[6] = target: Thyrotropin receptor (Homo sapiens) (UniProt P16473); assay: qHTS assay to identify small molecule agonists of the thyroid stimulating hormone receptor (TSHR) signaling pathway (AID 1224843; calls by dose curve; also: nearly all actives have a fitted effect of over 45% in size)
How it was run: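 Cell line HEK293 with TSHR; density 800/well. Exposure 30 min RT. Readout HTRF cAMP (cAMP-d2/anti-cAMP-cryptate), 1 h RT before reading.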

[7] = target: Nuclear receptor subfamily 1 group I member 3 (Homo sapiens) (UniProt Q14994); assay: qHTS assay to identify small molecule antagonists of the constitutive androstane receptor (CAR) signaling pathway (AID 1224838); also: nearly all actives have a fitted effect of over 40% in size
How it was run: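 HepG2 cells stably co-transfected with hCAR and a CYP2B6-2.2kb luciferase reporter were seeded 4 h before compound addition at 15 concentrations. Cells were stimulated with 50 nM CITCO (final) for 24 h at 37 C; luciferase luminescence was then read.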

[8] = target: Nuclear receptor subfamily 1 group I member 3 (Homo sapiens) (UniProt Q14994); assay: qHTS assay to identify small molecule agonists of the constitutive androstane receptor (CAR) signaling pathway (AID 1224839); also: nearly all actives have a fitted effect of over 15% in size; also: potency is read from the fitted curve at half-maximal effect
How it was run: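 In this screen, CAR-driven CYP2B6 promoter activity is measured by luminescence in HepG2-CYP2B6-hCAR cells after 24 h with test compounds and 0.75 uM PK11195 (final concentration).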

[9] = qHTS assay to identify small molecule antagonists of the estrogen related receptor signaling pathway with the pleiotropic PPARgamma coactivator (PGC) from Tox21 10K library (AID 1224841; call rule not given here; also: actives are mostly falling curves and most rising ones were filed inactive; nearly all actives have a fitted effect of over 50% in size; also: potency is read from the fitted curve at half-maximal effect)
How it was run: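 PGC/ERR reporter cells were seeded at 2,000 cells/well and held 6 hours at 37 C/5% CO2 before pin-tool addition of compounds in DMSO. After 18 hours at 37 C, One-Glo was added and luminescence read after 30 minutes at room temperature.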

[10] = qHTS assay to identify small molecule agonists of the estrogen related receptor signaling pathway with the pleiotropic PPARgamma coactivator (PGC) from Tox21 10K library (AID 1224842); also: nearly all actives have a fitted effect of over 15% in size
How it was run: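 PGC/ERR reporter cells (NTP line) were seeded 2,000 per well, rested 6 h at 37 C/5% CO2, then pin-dosed with compounds in DMSO for 18 h at 37 C; luciferase read by One-Glo luminescence after 30 min at room temperature.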

Measured: Potency

Nuclear receptor subfamily 1 group I member 3 (Homo sapiens), sequence (Q14994 whole entry, looked up): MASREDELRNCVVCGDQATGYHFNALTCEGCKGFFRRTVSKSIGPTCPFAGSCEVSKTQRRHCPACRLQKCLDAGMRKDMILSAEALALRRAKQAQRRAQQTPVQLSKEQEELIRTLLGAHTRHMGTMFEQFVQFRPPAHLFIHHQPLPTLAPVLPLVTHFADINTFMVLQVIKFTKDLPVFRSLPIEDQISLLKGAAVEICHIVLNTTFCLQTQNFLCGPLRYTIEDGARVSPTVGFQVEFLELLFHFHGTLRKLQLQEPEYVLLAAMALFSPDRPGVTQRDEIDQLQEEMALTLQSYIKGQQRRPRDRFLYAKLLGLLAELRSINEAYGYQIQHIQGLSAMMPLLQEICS
Luciferin 4-monooxygenase (Photinus pyralis), sequence (P08659 whole entry, looked up): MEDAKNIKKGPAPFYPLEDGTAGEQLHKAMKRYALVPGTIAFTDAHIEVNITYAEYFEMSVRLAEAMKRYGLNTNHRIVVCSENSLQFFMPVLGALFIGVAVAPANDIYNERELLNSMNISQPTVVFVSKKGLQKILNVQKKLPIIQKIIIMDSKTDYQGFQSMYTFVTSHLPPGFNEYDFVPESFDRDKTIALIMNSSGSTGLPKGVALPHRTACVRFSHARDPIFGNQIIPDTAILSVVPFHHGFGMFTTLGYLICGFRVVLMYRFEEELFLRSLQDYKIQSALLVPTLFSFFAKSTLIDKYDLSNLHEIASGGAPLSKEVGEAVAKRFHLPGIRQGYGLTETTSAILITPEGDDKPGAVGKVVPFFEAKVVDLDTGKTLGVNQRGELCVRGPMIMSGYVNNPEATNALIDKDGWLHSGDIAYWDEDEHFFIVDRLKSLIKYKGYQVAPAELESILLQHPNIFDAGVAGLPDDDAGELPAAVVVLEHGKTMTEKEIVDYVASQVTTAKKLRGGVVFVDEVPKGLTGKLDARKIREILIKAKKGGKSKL
Thyrotropin receptor (Homo sapiens), sequence (P16473 whole entry, looked up): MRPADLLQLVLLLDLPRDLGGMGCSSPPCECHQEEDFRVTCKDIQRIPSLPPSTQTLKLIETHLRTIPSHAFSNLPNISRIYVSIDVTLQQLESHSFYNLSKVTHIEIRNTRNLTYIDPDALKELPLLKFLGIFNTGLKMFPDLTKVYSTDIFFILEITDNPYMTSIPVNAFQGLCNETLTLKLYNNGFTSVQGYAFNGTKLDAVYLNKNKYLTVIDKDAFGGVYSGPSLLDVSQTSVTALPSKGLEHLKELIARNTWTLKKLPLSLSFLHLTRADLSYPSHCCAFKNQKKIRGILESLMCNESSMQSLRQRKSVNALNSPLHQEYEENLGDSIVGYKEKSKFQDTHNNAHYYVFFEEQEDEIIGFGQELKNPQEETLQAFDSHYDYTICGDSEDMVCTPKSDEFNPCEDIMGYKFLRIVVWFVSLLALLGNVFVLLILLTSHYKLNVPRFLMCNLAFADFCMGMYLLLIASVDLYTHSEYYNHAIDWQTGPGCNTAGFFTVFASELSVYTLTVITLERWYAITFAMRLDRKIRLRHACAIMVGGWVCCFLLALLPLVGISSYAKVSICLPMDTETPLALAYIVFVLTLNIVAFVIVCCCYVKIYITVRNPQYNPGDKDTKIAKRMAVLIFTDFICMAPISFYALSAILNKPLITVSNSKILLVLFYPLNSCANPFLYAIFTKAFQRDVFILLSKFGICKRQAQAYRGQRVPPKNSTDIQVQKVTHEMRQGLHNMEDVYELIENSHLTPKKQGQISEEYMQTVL

C[N+](C)=CCl
inactive: [1] | [2] | [3] | [4] | [5] | [6]

CC(C1CC1)C(O)(Cn1cncn1)c1ccc(Cl)cc1 (stereo not given)
inactive: [1] | [2] | [3] | [4] | [5] | [6]

COC(C)(C)C
inactive: [1] | [2] | [3] | [4] | [5] | [6]

c1cc2c(c(N3CCNCC3)c1)OCCO2
inactive: [1] | [2] | [3] | [4] | [5] | [6]

CCOC(=O)N(C)C(=O)CSP(=S)(OCC)OCC
inactive: [2] | [3] | [4] | [7] | [5]
active: [8] 34.4 µM

CCCCN(CCCCO)N=O
not listed: [1]
inactive: all other assays above

COC(=O)COc1ccc(Cl)cc1Cl
inactive: [1] | [3] | [4] | [5] | [9] | [10]

CC(=O)Nc1cc([As](=O)(O)O)ccc1O
not listed: [1]
inactive: all other assays above

CCOP(=S)(OCC)Oc1nc(Cl)n(C(C)C)n1
inactive: [1] | [3] | [4] | [6]

CSc1nc(N=[N+]=[N-])nc(NC(C)C)n1
active: [8] 54.5 µM
not listed: [1] | [9] | [10]
inactive: all other assays above

NC(=S)C(N)=S
not listed: [1] | [6] | [9]
inactive: all other assays above

CNC(=O)Oc1cccc(C(C)C)c1
inactive: [1] | [3] | [4] | [7] | [5] | [6]

C=CCC1=C(C)[C@@H](OC(=O)[C@@H]2[C@@H](C=C(C)C)C2(C)C)CC1=O
inactive: [2] | [4] | [10] | [6]
active: [1] 54.5 µM | [8] 24.3 µM

CCOC(=O)C(c1c(O)c2ccccc2oc1=O)c1c(O)c2ccccc2oc1=O
inactive: [1] | [3] | [4] | [8] | [5] | [6]

C=C(C)CN(CC)c1c([N+](=O)[O-])cc(C(F)(F)F)cc1[N+](=O)[O-]
not listed: [1] | [6]
inactive: all other assays above

CC1CCCCC1NC(=O)Nc1ccccc1 (stereo not given)
active: [2] 35.6 µM | [8] 30.6 µM
not listed: [1]
inactive: all other assays above

CCCCCCBr
not listed: [2] | [9]
inactive: all other assays above

O=C(CCN1CC1)OCC(CO)(COC(=O)CCN1CC1)COC(=O)CCN1CC1
not listed: [1] | [9] | [10]
inactive: all other assays above

CCN(CC)C(=O)[C@@H]1C=C2c3cccc4[nH]cc(c34)C[C@H]2N(C)C1
inactive: [2] | [7] | [8] | [10]
active: [1] 80 µM

ClCCCN1CCN(c2cccc(Cl)c2)CC1
not listed: [3] | [8]
inactive: all other assays above

CC(C)(C)OC(=O)c1ncn2c1[C@@H]1CCCN1C(=O)c1c(Br)cccc1-2
not listed: [1] | [9]
inactive: all other assays above

O=C(N[C@H]1CN2CCC1CC2)c1cc2ccoc2cn1
not listed: [1] | [9] | [10]
inactive: all other assays above

O=c1oc2ccccc2c(O)c1C1CCCc2ccccc21 (stereo not given)
inactive: [1] | [3] | [4] | [8] | [10]
active: [9] 54.5 µM

BrCCCCCCBr
inactive: [1] | [3] | [4] | [7] | [8] | [6]

C[C@H]1CCC[C@H](O)CCCCCc2cc(O)cc(O)c2C(=O)O1
active: [1] 61.6 µM | [9] 54.9 µM
not listed: [4] | [5]
inactive: all other assays above
